In publication PMC12136788:
Positions count from the first letter of the chain named. The full ranking holds about 24,000 sequences; the median of “enrichment r” is about 0.99, and the highest 2% start at about 3.7. The entries come from a sample that favours the highest values as a whole.

B1: chr1:235506153:235506154:+_ENSG00000152904_ENST00000391855|hu_mus|FALSE|FALSE (ssRNA)
RNA: GGGAGUUCUACAGUCCGACGAUCGAAGACAGCUACACUUACAUAUAAUAAAUAAAUCUUAAAAAAAAAAAAAAGAAAAGAUAAAUGGGAUGAAGCCACUCCUCAUUUUCAACUGAAAGAAGCUACUGAGUCUAAUCCAGAAAGCAACAGAGGAUUGAGCAUCA
B2: chr2:27118074:27118075:-_ENSMUSG00000009621_ENSMUST00000056176|mus_mus|motif|central (ssRNA)
RNA: GGGAGUUCUACAGUCCGACGAUCCACAGAUAUAUAAUGGGAGACUUAGAUGAAAUAAUUACAACUUCCCCUCCCCCUUCGGAAAUACAAACAGAUAAAACAUAACAGGACAAAAAAAGCUACAACAACAGAAAAACAAACAGACAACAGAGGAUUGAGCAUCA
B3: chr16:94690093:94690094:+_ENSMUSG00000040785_ENSMUST00000117648|mus_hu|mus_mus_mus_hu_True|1_48 (ssRNA)
RNA: GGGAGUUCUACAGUCCGACGAUCGGGCUGGGAUGACGGACACACAGCCUCGAUUCCAGGGGGAAAAAGUCUUAGUCGAUACUAAUUUAAAAAGUAUAAUGAUUUUUGAAAAUCAGAUUACAUCUAUAAAAGAUGAAAGCACUUCAACAGAGGAUUGAGCAUCA
B4: chr15:12269436:12269437:+_ENSMUSG00000022200_ENSMUST00000059680|mus_mus|motif|central (ssRNA)
RNA: GGGAGUUCUACAGUCCGACGAUCUAAAAGACUUUUUCUUCUCAUUCCACAAGCCUCUAACUGUAACCUUCCUCUCAAAGCGGAUUCAAUUAACAUACAGCCACGUAAUCCAGAUGAUAUACAGUCAUUCCAAAAUGAUGUGUACAACAGAGGAUUGAGCAUCA
B5: chr2:27118074:27118075:-_ENSMUSG00000009621_ENSMUST00000056176|mus_mus|FALSE|FALSE (ssRNA)
RNA: B2 RNA with G80U, G81A
B6: chr5:145543945:145543946:-_ENSG00000133706_ENST00000545646|hu_hu|hu_hu_hu_mus_True|1_108 (ssRNA)
RNA: GGGAGUUCUACAGUCCGACGAUCCUGAAUAGCCAGUGGUGGGAAAUAAUCAAGCCAGUGCUCUGCUUCAGAAAACUUCACUAUGUCGUCAUCAGAGAGCCCAAGGGAUUUCAUAAUGUCCCACUGGUACUUAGAAGAUCCAGCCAACAGAGGAUUGAGCAUCA
B7: chr14:62194323:62194324:+_ENSG00000100644_ENST00000337138|hu_mus|motif|central (ssRNA)
RNA: GGGAGUUCUACAGUCCGACGAUCUCUUUCAUCACAGUAAGAAAAUUUCAUAUCGAGGCUGUGUCGACUGAGAAAUGUCUUGCGGUCGGAAGGAAUUUCAAUAUUUGACGGAUGAGGAAUGGGUUCACAAAUCAGCACCAAGCACAACAGAGGAUUGAGCAUCA
B8: chrX:15845472:15845473:-_ENSG00000182287_ENST00000329235|hu_mus|motif|central (ssRNA)
RNA: GGGAGUUCUACAGUCCGACGAUCCCACAAGAAGUCAUCAGCAAGGGAGGACAGUUAUGUCAGUCCAAUUUCUUCAAGAACACGGCGUGGGGUUUCAGCUUCUUUUGCAUCCUCCUGCAGGAGAUCGGCCUGCUCAAUUGCUUUCAACAGAGGAUUGAGCAUCA
B9: chr17:8508246:8508247:-_ENSG00000133026_ENST00000269243|hu_hu|motif|central (ssRNA)
RNA: GGGAGUUCUACAGUCCGACGAUCGUACAUUUCAAUAAUAUUCUCAGAGUAAAUUGGAAGAUUCUUGUAAGGGUUUAUAACGGCACAGAAGAGUCCAGAAUAAGUAUAGAUUAGUCCUGAAUAGUAGCGAUCCUUCAGAUUAUGCAACAGAGGAUUGAGCAUCA
B10: chr18:86887116:86887117:+_ENSMUSG00000024647_ENSMUST00000068423|mus_mus|motif|central (ssRNA)
RNA: GGGAGUUCUACAGUCCGACGAUCCGCGUCAGCUCCGCCAUUGUUAAGGGAUUCAUGAGCAAUGAGCAAUGCCAGGUUACGGAGGGAUCCCAGAGAAUAAAUUAAAAAAAAAAAAAAAUGAAAUCCACGUUGCAAGUUUGAAGCCAACAGAGGAUUGAGCAUCA
B11: chr5:56168760:56168761:+_ENSG00000095015_ENST00000399503|hu_hu|motif|central (ssRNA)
RNA: GGGAGUUCUACAGUCCGACGAUCUCUAGAAAAUAAGCAGCCAACGAGUUCCAUUCCAAACACCUGAAUCCAUGGCUCAGCGGAAUCUUUGUAAGCAGGAGGGAUUUGCUGAGUUCCAUAAUGAGUAAGGUUAAAAUUGCUCUCCAACAGAGGAUUGAGCAUCA
B12: 75584029_75587226_729_CDS_ENSG00000119638_ENST00000238616|human|control|control (ssRNA)
RNA: GGGAGUUCUACAGUCCGACGAUCCGUCUCAGCCAUGGAAUACUCAGAAUUAAGUUUCUUUGCUAGGCCAUAAUCUCCAAGUUUUAUCAGGUUUGCCUUGGUCAGAAAAAUAUUUAAUGUCUUUAUAUCUCUAUGAAGGAUUCCCAACAGAGGAUUGAGCAUCA
B13: chr19:7360422:7360423:-_ENSMUSG00000024969_ENSMUST00000032557|mus_mus|FALSE|FALSE (ssRNA)
RNA: GGGAGUUCUACAGUCCGACGAUCAUAAGGAGGACUGCCACAGAAAGUAUCCAGCUUGUUCCCAAAGGUGAAUUCGUUGCUAAAGCCAAAGUCUGCAAUCUUGAUGUUCAUAUCAGCAUCCAGGAGCAGGUUUUCUGCCUUUAGCAACAGAGGAUUGAGCAUCA
B14: chr17:39847130:39847131:+_ENSG00000173812_ENST00000469257|hu_mus|motif|central (ssRNA)
RNA: GGGAGUUCUACAGUCCGACGAUCAUUACAUUAUACAAGCUGUGAGGUUUUUAAACUUGUGACAAGGGACAGAAGGGAAAUUCGGCUCAUUGCAAGGAAAUCCUCACUUAAGCUUCAGAGAGCCACAAGCACUUAAAACCCAUGCAACAGAGGAUUGAGCAUCA
B15: chr18:86887116:86887117:+_ENSMUSG00000024647_ENSMUST00000068423|mus_mus|FALSE|FALSE (ssRNA)
RNA: B10 RNA with G80U, G81A

target: T1, UNK ZnF1-3 (human, UniProt Q9C0B0 31-174); experiment: nsRBNS (natural sequence RNA bind-n-seq); RBNS binding buffer (assumed for nsRBNS): 25 mM Tris pH 7.5, 150 mM KCl, 3 mM MgCl2, 0.01% Triton X-100, 500 ug/ml BSA, 20 U/ml SUPERase-In, 4 C; UNK is unkempt and MSI1 is Musashi-1; names of the RNAs are library labels; protein concentration not given here; high values mean tight binding
T1 sequence: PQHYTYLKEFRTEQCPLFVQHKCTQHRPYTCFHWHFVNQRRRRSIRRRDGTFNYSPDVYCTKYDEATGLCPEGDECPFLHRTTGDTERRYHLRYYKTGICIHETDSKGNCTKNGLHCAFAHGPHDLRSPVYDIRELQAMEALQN

With B1 as the binder, how does the binding signal read?
Its binding signal is 20.8 enrichment R.

Which binding signal does the source give for B2 here?
The binding signal was 3.78 enrichment R.

With B3 as the binder, how does the binding signal read?
Its binding signal is 0.785 enrichment R.

How did the binding signal turn out when B4 was run?
Its binding signal is 0.956 enrichment R.

For B5, which binding signal is on record?
Its binding signal is 4.31 enrichment R.

Which binding signal does the source give for B6 here?
Its binding signal is 1.11 enrichment R.

Which binding signal does the source give for B7 here?
The binding signal was 1.84 enrichment R.

For B8, which binding signal is on record?
The binding signal was 1.01 enrichment R.

B9 was tested. Which binding signal did it give?
Its binding signal is 1.92 enrichment R.

B10 was tested. Which binding signal did it give?
Its binding signal is 8.87 enrichment R.

B11 was tested. Which binding signal did it give?
Its binding signal is 1.25 enrichment R.

How did the binding signal turn out when B12 was run?
The binding signal was 1.02 enrichment R.

Which binding signal does the source give for B13 here?
Its binding signal is 0.665 enrichment R.

Which binding signal does the source give for B14 here?
The binding signal was 1.49 enrichment R.

With B15 as the binder, how does the binding signal read?
Its binding signal is 6.14 enrichment R.
